These compounds were tested against PEG-3 (UniProt Q6IN02) (assay: inhibition of PEG-3 promoter-driven reporter – cell-based, HeLa, luciferase, CREF/GAPDH counter-screen panel, dose response (AID 624167)). Settings: CREF/GAPDH counter-screens; HeLa PEG-Prom luciferase reporter, overnight, run 2, dose range 1, at 100 µM (top of the series) unless noted.
Chain of PEG-3 (Q6IN02 whole entry, looked up): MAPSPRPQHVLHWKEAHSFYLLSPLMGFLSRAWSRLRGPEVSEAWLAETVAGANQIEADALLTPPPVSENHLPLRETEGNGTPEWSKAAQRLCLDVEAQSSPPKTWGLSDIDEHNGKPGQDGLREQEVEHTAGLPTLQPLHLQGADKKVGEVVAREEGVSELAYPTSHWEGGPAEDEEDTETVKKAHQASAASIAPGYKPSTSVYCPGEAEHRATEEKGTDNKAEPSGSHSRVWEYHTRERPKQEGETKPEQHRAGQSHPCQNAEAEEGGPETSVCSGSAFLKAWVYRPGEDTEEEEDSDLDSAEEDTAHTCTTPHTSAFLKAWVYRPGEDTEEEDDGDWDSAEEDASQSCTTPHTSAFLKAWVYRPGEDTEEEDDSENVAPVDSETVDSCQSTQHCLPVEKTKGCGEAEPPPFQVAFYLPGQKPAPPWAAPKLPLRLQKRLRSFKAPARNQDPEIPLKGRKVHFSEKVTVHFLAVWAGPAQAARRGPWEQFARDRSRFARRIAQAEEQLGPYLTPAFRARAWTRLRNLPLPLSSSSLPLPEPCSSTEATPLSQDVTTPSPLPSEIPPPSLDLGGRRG

Going from `COc1ccc(NC(=O)c2cc(-c3ccccn3)nc3ccccc23)cc1S(=O)(=O)N(C)C` to `COc1ccc(C(=O)Nc2nc3ccccc3s2)c(OC)c1`, the inhibition rises from 61.2% to 98.8%.

First: CCOc1ccc2nc(NC(=O)c3ccccn3)sc2c1
Second: CCCOc1ccc2cc(-c3ccccn3)c(=O)oc2c1
The inhibition of the first is lower: 83.6% for the first, 94.5% for the second.

Compared with `Cc1c(C)c2ccc(OCC(=O)Nc3ccccn3)c(C)c2oc1=O`, `Cc1nc(SCC(=O)Nc2nc3ccccc3s2)c(C#N)c(C)c1C` is lower in inhibition: 93.2% for the first, 89% for the second.

First: N=c1n(CC(=O)c2ccc([N+](=O)[O-])cc2)c2ccccc2n1Cc1ccc(Cl)cc1
Second: O=C(O)c1ccc(N/N=C/c2ccc(OC(=O)c3cccc(Cl)c3)cc2)cc1
The inhibition of the first is higher: 101% for the first, 99.4% for the second.

Going from `O=C(Nc1ccccc1C(=O)Nc1nnc(C(F)(F)F)s1)c1ccccc1` to `O=c1c2ccccc2cnn1-c1nc2ccccc2[nH]1`, the inhibition rises from 88.8% to 99.5%.

Compared with `CCCC(=O)NC(c1ccc(OC)cc1)c1ccc2cccnc2c1O` (stereo not drawn), `CCCCC(=O)NC(c1ccccc1OC)c1ccc2cccnc2c1O` (stereo not drawn) is lower in inhibition: 88.5% for the first, 68.4% for the second.

First: Cc1cc(N2CCN(C)CC2)ccc1NC(=O)c1c2c(nc3ccccc13)CCN(Cc1ccccc1)C2
Second: CC(=O)c1sc2c(c1OC(=O)c1ccc(Cl)cc1Cl)c(=O)n(-c1ccccc1)c(=S)n2-c1ccccc1
The inhibition of the first is higher: 98.9% for the first, 96.3% for the second.

First: O=[N+]([O-])c1ccc(S(=O)(=O)c2ccccc2)nc1
Second: O=C(NCCc1ccccc1)c1ccc2c(c1)OCO2
The inhibition of the first is higher: 101% for the first, 97.8% for the second.

Going from `Cc1cc(C)c(C)c(S(=O)(=O)N2CCN(C(=O)c3cc(=O)[nH]c4ccccc34)CC2)c1C` to `Cc1nn(-c2nc3ccccc3[nH]2)c(=O)c2ccccc12`, the inhibition rises from 83.8% to 96.4%.

`O=C(NCCc1ccccc1)c1ccc2c(c1)OCCCO2` and `COC(=O)c1c(N)sc(C(=O)NCCc2ccccc2)c1C` are the same in inhibition: 102% for the first, 102% for the second.

Compared with `NC1=C(Br)C(=O)c2ncccc2C1=O`, `Cc1ccc(-c2nc(-c3ccccn3)no2)cc1Cl` is lower in inhibition: 101% for the first, 95.2% for the second.

Going from `CCOc1ccc(NC(=O)Nc2cccc(C(=O)O)c2)cc1` to `Cc1ccsc1/C=N/Nc1cccc(C(=O)O)c1`, the inhibition falls from 94.6% to 88.9%.

Compared with `CCC(=O)NC(c1cccs1)c1cc(Cl)c2cccnc2c1O` (stereo not drawn), `CN=c1scc(-c2cccs2)n1/N=C/c1ccccc1O` is higher in inhibition: 99.5% for the first, 102% for the second.

Compared with `COc1ccc(-c2cc3nc(C)n(N)c(=O)c3s2)cc1`, `COc1ccc2c(c1)sc1nc(-c3ccccc3)cn12` is lower in inhibition: 102% for the first, 97.3% for the second.

Going from `O=C(Nc1ccc(Cc2ccncc2)cc1)c1ccc([N+](=O)[O-])o1` to `Brc1ccc(N=Nc2ccc3ccccc3n2)cc1`, the inhibition falls from 101% to 94.5%.

Going from `COc1ccc(/C=C2\SC(=S)N(CCCC(=O)NNC(=O)c3ccccc3O)C2=O)cc1` to `CCSc1nc2ccccc2n1C(=O)/C=C\c1ccc(OC)c(OC)c1`, the inhibition rises from 81.1% to 95.2%.

Compared with `COC(=O)C1C=CC(OC2OC(COC(C)=O)C(OC(C)=O)C(OC(C)=O)C2OC(C)=O)n2c(=O)n(-c3ccccc3)c(=O)n21` (stereo not drawn), `COC1CC(C)C(OC)c2cc(O)cc(c2O)NC(=O)C(C)=CC=CC(C)C(OC(N)=O)C(C)=CC(C)C1OC` (stereo not drawn) is higher in inhibition: 98.3% for the first, 100% for the second.

Compared with `CC(C)Cc1ccc(C(C)C(N)=NCCc2ccccc2)cc1` (stereo not drawn), `Brc1ccc(N/N=C(/N=Nc2nn[nH]n2)c2ccccc2)cc1` is lower in inhibition: 102% for the first, 99.8% for the second.

Compared with `Cc1c([N+](=O)[O-])cc(N2C(=O)C=CC2=O)cc1[N+](=O)[O-]`, `CC(=O)N1CCCC(c2cc(C(=O)Nc3ccccc3)no2)C1` (stereo not drawn) is lower in inhibition: 102% for the first, 90.2% for the second.

`CN(C)c1ccc(/C=C/c2nc3ccccc3s2)cc1` showed an inhibition of 89.3%.

These compounds were tested on Rat fibroblasts (CREF) in the same assay as above. Settings: CREF/GAPDH counter-screens; run 1, dose range 1, at 100 µM (top of the series).

Going from `COc1ccc(NC(=O)c2cc(-c3ccccn3)nc3ccccc23)cc1S(=O)(=O)N(C)C` to `COc1ccc(C(=O)Nc2nc3ccccc3s2)c(OC)c1`, the inhibition rises from -4.8% to 97.3%.

Going from `CCOc1ccc2nc(NC(=O)c3ccccn3)sc2c1` to `CCCOc1ccc2cc(-c3ccccn3)c(=O)oc2c1`, the inhibition rises from 87.1% to 96.1%.

Going from `Cc1c(C)c2ccc(OCC(=O)Nc3ccccn3)c(C)c2oc1=O` to `Cc1nc(SCC(=O)Nc2nc3ccccc3s2)c(C#N)c(C)c1C`, the inhibition falls from 98.5% to 97.8%.

First: N=c1n(CC(=O)c2ccc([N+](=O)[O-])cc2)c2ccccc2n1Cc1ccc(Cl)cc1
Second: O=C(O)c1ccc(N/N=C/c2ccc(OC(=O)c3cccc(Cl)c3)cc2)cc1
The inhibition of the first is higher: 99.2% for the first, 46.5% for the second.

First: O=C(Nc1ccccc1C(=O)Nc1nnc(C(F)(F)F)s1)c1ccccc1
Second: O=c1c2ccccc2cnn1-c1nc2ccccc2[nH]1
The inhibition of the first is lower: -3.72% for the first, 101% for the second.

First: CCCC(=O)NC(c1ccc(OC)cc1)c1ccc2cccnc2c1O (stereo not drawn)
Second: CCCCC(=O)NC(c1ccccc1OC)c1ccc2cccnc2c1O (stereo not drawn)
The inhibition of the first is higher: 28.1% for the first, -8.76% for the second.

Compared with `Cc1cc(N2CCN(C)CC2)ccc1NC(=O)c1c2c(nc3ccccc13)CCN(Cc1ccccc1)C2`, `CC(=O)c1sc2c(c1OC(=O)c1ccc(Cl)cc1Cl)c(=O)n(-c1ccccc1)c(=S)n2-c1ccccc1` is lower in inhibition: 99.4% for the first, 14.9% for the second.

Going from `O=[N+]([O-])c1ccc(S(=O)(=O)c2ccccc2)nc1` to `O=C(NCCc1ccccc1)c1ccc2c(c1)OCO2`, the inhibition falls from 99.3% to 93.9%.

First: Cc1cc(C)c(C)c(S(=O)(=O)N2CCN(C(=O)c3cc(=O)[nH]c4ccccc34)CC2)c1C
Second: Cc1nn(-c2nc3ccccc3[nH]2)c(=O)c2ccccc12
The inhibition of the first is lower: 34.6% for the first, 100% for the second.

First: O=C(NCCc1ccccc1)c1ccc2c(c1)OCCCO2
Second: COC(=O)c1c(N)sc(C(=O)NCCc2ccccc2)c1C
The inhibition of the first is higher: 100% for the first, 93.6% for the second.

Going from `NC1=C(Br)C(=O)c2ncccc2C1=O` to `Cc1ccc(-c2nc(-c3ccccn3)no2)cc1Cl`, the inhibition rises from 98.1% to 99.3%.

Going from `CCOc1ccc(NC(=O)Nc2cccc(C(=O)O)c2)cc1` to `Cc1ccsc1/C=N/Nc1cccc(C(=O)O)c1`, the inhibition falls from 91.9% to 51.5%.

First: CCC(=O)NC(c1cccs1)c1cc(Cl)c2cccnc2c1O (stereo not drawn)
Second: CN=c1scc(-c2cccs2)n1/N=C/c1ccccc1O
The inhibition of the first is lower: 38.2% for the first, 98.2% for the second.

Going from `COc1ccc(-c2cc3nc(C)n(N)c(=O)c3s2)cc1` to `COc1ccc2c(c1)sc1nc(-c3ccccc3)cn12`, the inhibition falls from 99% to 98.8%.

Going from `O=C(Nc1ccc(Cc2ccncc2)cc1)c1ccc([N+](=O)[O-])o1` to `Brc1ccc(N=Nc2ccc3ccccc3n2)cc1`, the inhibition falls from 100% to 97.1%.

Compared with `COc1ccc(/C=C2\SC(=S)N(CCCC(=O)NNC(=O)c3ccccc3O)C2=O)cc1`, `CCSc1nc2ccccc2n1C(=O)/C=C\c1ccc(OC)c(OC)c1` is higher in inhibition: 23.4% for the first, 46.8% for the second.

Going from `COC(=O)C1C=CC(OC2OC(COC(C)=O)C(OC(C)=O)C(OC(C)=O)C2OC(C)=O)n2c(=O)n(-c3ccccc3)c(=O)n21` (stereo not drawn) to `COC1CC(C)C(OC)c2cc(O)cc(c2O)NC(=O)C(C)=CC=CC(C)C(OC(N)=O)C(C)=CC(C)C1OC` (stereo not drawn), the inhibition falls from 98.1% to 97.1%.

Compared with `CC(C)Cc1ccc(C(C)C(N)=NCCc2ccccc2)cc1` (stereo not drawn), `Brc1ccc(N/N=C(/N=Nc2nn[nH]n2)c2ccccc2)cc1` is lower in inhibition: 100% for the first, 75.7% for the second.

First: Cc1c([N+](=O)[O-])cc(N2C(=O)C=CC2=O)cc1[N+](=O)[O-]
Second: CC(=O)N1CCCC(c2cc(C(=O)Nc3ccccc3)no2)C1 (stereo not drawn)
The inhibition of the first is higher: 99.5% for the first, 93.1% for the second.

In the case of `CN(C)c1ccc(/C=C/c2nc3ccccc3s2)cc1`, the inhibition is reported as 96.6%.
